Measurements from paper PMC5540273 (PLoS ONE, 2017).

Key:
Conditions in all cases: concentration: 1 μM, replicates: in singlicate; n = 1
AAK1 = system: AAK1
ABL1-nonphosphorylated = system: ABL1-nonphosphorylated
ABL1-phosphorylated = system: ABL1-phosphorylated
ABL2 = system: ABL2
ACVR1B = system: ACVR1B
ACVR1 = system: ACVR1
ACVR2A = system: ACVR2A
ACVR2B = system: ACVR2B
ACVRL1 = system: ACVRL1
ADCK3 = system: T1, ADCK3
T1 construct: gene CABC1

ADCK4 = system: ADCK4
AKT1 = system: AKT1
AKT2 = system: AKT2
AKT3 = system: AKT3
ALK = system: ALK
AMPK-alpha1 = system: T2, AMPK-alpha1
T2 construct: gene PRKAA1

AMPK-alpha2 = system: T3, AMPK-alpha2
T3 construct: gene PRKAA2

ANKK1 = system: ANKK1
ARK5 = system: T4, ARK5
T4 construct: gene NUAK1

ASK1 = system: T5, ASK1
T5 construct: gene MAP3K5
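Note: KINOMEscan kinase panel screen.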

| Compound | %Inh (AAK1) | %Inh (ABL1-nonphosphorylated) | %Inh (ABL1-phosphorylated) | %Inh (ABL2) | %Inh (ACVR1B) | %Inh (ACVR1) | %Inh (ACVR2A) | %Inh (ACVR2B) | %Inh (ACVRL1) | %Inh (ADCK3) | %Inh (ADCK4) | %Inh (AKT1) | %Inh (AKT2) | %Inh (AKT3) | %Inh (ALK) | %Inh (AMPK-alpha1) | %Inh (AMPK-alpha2) | %Inh (ANKK1) | %Inh (ARK5) | %Inh (ASK1) |
| --- | --- | --- | --- | --- | --- | --- | --- | --- | --- | --- | --- | --- | --- | --- | --- | --- | --- | --- | --- | --- |
| CC(C)c1nc(-c2cccc(NS(=O)(=O)c3c(F)cccc3F)c2)c(-c2ccnc(Nc3ccc(N4CCOCC4)nc3)n2)s1.Cl [GSK1723980] | 7% | 99.7% | 95.6% | 99.4% | 89% | 95.9% | 0% | 81% | 83% | 100% | 100% | 0% | 11% | 0% | 19% | 74% | 91.4% | 5% | 1% | 0% |
| Fc1cc(Cl)ccc1Nc1ccnc2cc(-c3ccc(CN4CCOCC4)o3)ccc12 [GW560109] | 0% | 99.5% | 99.8% | 96.4% | 0% | 86% | 22% | 88% | 65% | 0% | 13% | 0% | 0% | 19% | 62% | 0% | 21% | 16% | 4% | 16% |
| COc1cccc(-c2nc(-c3ccccc3)[nH]c2-c2ccncc2)c1 [SB-610250] | 2% | 0% | 8% | 27% | 0% | 24% | 0% | 0% | 2% | 8% | 77% | 0% | 0% | 0% | 18% | 17% | 2% | 0% | 0% | 2% |
| CCNC(=O)/C=C/c1n[nH]c2cc(Sc3ccccc3C(=O)NC)ccc12 | 29% | 98.5% | 89% | 24% | 24% | 12% | 20% | 15% | 0% | 4% | 0% | 6% | 18% | 3% | 2% | 7% | 14% | 5% | 10% | 0% |
| COC(=O)Nc1nc2ccc(Oc3ccc(CC(=O)Nc4cc(C(F)(F)F)ccc4F)cc3)cc2[nH]1 [GW680903] | 4% | 35% | 0% | 34% | 0% | 9% | 0% | 0% | 0% | 19% | 42% | 0% | 0% | 0% | 36% | 0% | 0% | 1% | 7% | 3% |
| COC(=O)Nc1nc2ccc(Oc3ccc(NC(=O)Nc4cc(C(F)(F)F)ccc4F)cc3)cc2[nH]1.Cl [GW654607] | 17% | 99.4% | 57% | 94% | 0% | 0% | 0% | 0% | 0% | 1% | 54% | 0% | 100% | 0% | 18% | 19% | 15% | 13% | 9% | 12% |
| Cc1ccc(Nc2ccnc(Nc3ccc(C)c(F)c3)n2)cc1O.Cl [GW582868] | 0% | 3% | 47% | 70% | 0% | 88% | 53% | 92.9% | 62% | 14% | 74% | 0% | 0% | 0% | 38% | 0% | 0% | 0% | 40% | 0% |
| Cc1cc(-c2ccnc(Nc3cccc(C#N)c3)n2)cc(C)c1O [GSK1440913] | 79% | 25% | 1% | 37% | 0% | 96.5% | 8% | 88% | 17% | 35% | 72% | 0% | 0% | 0% | 7% | 17% | 32% | 9% | 23% | 0% |
| Cn1cc(-c2cnc(N)c3c(-c4ccc5c(c4)CCN5C(=O)Cc4ccccc4)csc23)cn1 [GSK2593074] | 0% | 99.7% | 89% | 81% | 9% | 7% | 0% | 0% | 0% | 7% | 0% | 14% | 0% | 8% | 0% | 17% | 0% | 0% | 3% | 21% |
| O=C(O)C(F)(F)F.O=c1[nH]ccc2nc(N[C@@H]3CCNC3)nc(Nc3ccc4c(c3)S(=O)(=O)CC4)c12 [GSK2181306] | 87% | 53% | 66% | 26% | 0% | 15% | 0% | 3% | 0% | 14% | 15% | 0% | 0% | 47% | 86% | 89% | 81% | 97.4% | 99.9% | 0% |
